Bioassay records: PubChem, several laboratories
In the library only some 0.5% were active in any assay of this set; here they are far more common.
E coli growth-1 – counter-screen for AddAB inhibitors: E. coli growth inhibition; E. coli V3065 growth, OD600 absorbance, 18 h; inhibition, % at 11.9 µM; hit rate 0.27% among 330,000; AID 449728;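 active means inhibition above the campaign's mean inhibition across all tested compounds plus 3 SD, cut at about 9.9% in these data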;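 further: uninfected addAB+ strain grown without phage in ampicillin broth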
AddAB inh – less growth of phage-infected E. coli with AddAB. E. coli expressing H. pylori AddAB, absorbance growth. hit rate 0.29% among 330,000. inhibition, % at 11.9 µM; in the data active means inhibition above about 12%
E coli growth-2 – blocks Escherichia coli growth | OD600 absorbance (test concentration not listed) | OD600, 23 h; stronger effect = lower value | AID 1053175 | hit rate 0.21% among 330,000;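 active means OD600 absorbance below the run mean of sample wells minus 3.6 SD, in any replicate, cut at about 0.56 in these data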
Tat export inh – inhibitors of E. coli Tat protein transport. E. coli MC4100 TorA-mCherry Tat export, fluorescence. inhibition, % at 10 µM. hit rate 0.036% among 340,000;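 active means mean replicate inhibition at least 50% and at least half of replicates individually reaching 50%; inconclusive means only one of the two criteria met; inactive means neither criterion met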;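 further: exported cargo escapes ClpAP degradation while cytoplasmic cargo is degraded and loses fluorescence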
phage Ecoli inh – E. coli growth loss with phage present; inhibition, % at 11.9 µM; hit rate 0.26% among 360,000; growth absorbance; AID 651602; in the data active means inhibition above about 11%
AddAB conf – growth loss of T4-infected E. coli expressing H. pylori AddAB, confirmed; E. coli V3065 expressing H. pylori AddAB, T4 phage, OD; T4 phage with gene 2 nonsense mutations; inhibition, % at 11.9 µM; shares compounds with AddAB inh; hit rate 64% among 880;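 active means mean inhibition above a set limit taken from the earlier primary screen, cut at about 13% in these data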;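 further: higher means less bacterial growth since AddAB block lets phage replicate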
RecBCD counter – counter-screen: growth loss of RecBCD+ E. coli with mutant T4 phage | AID 488955 | inhibition, % at 11.9 µM | shares compounds with AddAB inh | hit rate 73% among 880 | E. coli V66 + mutant T4 phage, OD growth;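 active means mean inhibition above the mean of solvent-only control wells plus 3 SD, cut at about 4% in these data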;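 further: optical density read after an 18 h incubation at 37 °C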
bact viab count – counter-screen for AddAB inhibitors: inhibitors of bacterial viability; shares compounds with AddAB inh; inhibition, % at 11.9 µM; absorbance (AddAB counterscreen); hit rate 35% among 880; in the data active means inhibition above about 25%
RecBCD conf – growth loss of phage-infected V66 E. coli, RecBCD confirmation screen. shares compounds with phage Ecoli inh. E. coli V66 + T4 2- phage, growth OD. inhibition, % at 11.9 µM. hit rate 45% among 890. AID 651982;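 active means mean inhibition over triplicates exceeding the hit threshold derived in the original primary screen, cut at about 11% in these data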
Ecoli viability – inhibits E. coli viability, flagging RecBCD hits as nonselective; inhibition, % at 11.9 µM; shares compounds with phage Ecoli inh; hit rate 29% among 890; absorbance (OD) growth; AID 651983; in the data active means inhibition above about 20%;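 further: E. coli strain V66 grown with compound alone and no phage infection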
AddAB phage OD – growth loss of phage-infected AddAB E. coli, RecBCD counter-screen. shares compounds with phage Ecoli inh. E. coli expressing H. pylori AddAB + T4 phage, OD growth; gene 2 mutant T4, recBCD-deleted host. inhibition, % at 11.9 µM. hit rate 45% among 890. AID 651984;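 active means mean inhibition above the solvent-only control wells' mean plus 3 SD, cut at about 22% in these data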;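 further: higher means less bacterial growth from phage killing when AddAB is blocked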
Numbers stand for hits; - = inactive; ? = inconclusive; . = not tested or not shown.

SMILES	E coli growth-1	AddAB inh	E coli growth-2	Tat export inh	phage Ecoli inh	AddAB conf	RecBCD counter	bact viab count	RecBCD conf	Ecoli viability	AddAB phage OD
CCN1C(=O)C2C(c3ccc(-c4ccc5c(c4)OCO5)c(OC)c3)N[C@@](CC(C)C)(C(=O)OC)C2C1=O (stereo partly drawn)	.	.	-	.	.	.	.	.	.	.	.
COc1cccc(/C=N/Nc2ccc([N+](=O)[O-])cn2)c1O	22	26	.	-	18	21	17	-	12	-	-
COc1ccc(S(=O)(=O)N2CCOC2CNC(=O)C(=O)NCCc2ccccc2)cc1C (stereo not drawn)	15	43	-	-	-	-	-	-	.	.	.
CCCCOc1ccc(C=CC(=O)NC2=Nc3ccccc3NC(C)=C2C(=O)OCC)cc1OC	.	.	-	.	.	.	.	.	.	.	.
CCN(CC)c1ccc(/C=N/NC(=O)c2cccc(S(=O)(=O)Nc3ccccc3OC)c2)c(O)c1	33	32	.	-	28	21	26	-	19	24	28
COc1ccc(-c2oc3ccccc3c(=O)c2OCC(=O)O)cc1	-	-	-	-	-	.	.	.	.	.	.
FC(F)(F)c1ccc(CN2CC3C(c4ccc(Cl)nc4)C4(c5ccccc5)CC3(C4)C2c2ccccc2)cc1 (stereo not drawn)	.	.	-	.	.	.	.	.	.	.	.
Cc1cc(C(=O)NN=Cc2cc(Br)ccc2OC(=O)c2ccccc2Cl)n[nH]1	.	.	-	.	.	.	.	.	.	.	.
CCN1CCN(c2ccc(S(=O)(=O)N3CCCCC3)cc2NC(=O)c2ccc([N+](=O)[O-])o2)CC1	-	-	-	-	-	.	.	.	.	.	.
C/C(N=Nc1nc2ccccc2s1)=N\Nc1ccccc1O	11	15	.	-	33	32	34	31	24	27	39
CCOC(=O)[C@@H]1[C@H]2COc3cc(OC)ccc3[C@H]2N2C(=O)N(c3ccc(C(F)(F)F)cc3)C(=O)[C@]12C	-	14	.	-	15	-	8.4	-	-	-	-
N#C/C(=C\c1ccc([N+](=O)[O-])o1)c1nc2ccccc2[nH]1	17	94	-	.	13	100	16	94	11	-	76
O=[N+]([O-])c1ccc(C=Nc2ccc(Cl)c([N+](=O)[O-])c2)s1	.	.	.	-	-	.	.	.	.	.	.
CC(C)C[C@@]12C(=O)N(c3cccc(Cl)c3)C(=O)N1C(c1ccc(Cl)cc1)C1C(=O)N(C3CCCCC3)C(=O)C12 (stereo partly drawn)	.	.	-	.	.	.	.	.	.	.	.
C(=N\Nc1nc2ccccc2s1)/c1ccccn1	16	15	.	.	21	19	14	-	-	-	-
Cc1ccccc1C(=O)ON=C(N)c1cccc([N+](=O)[O-])c1	.	.	-	.	.	.	.	.	.	.	.
O=C(COC(=O)COc1ccccc1)Nc1ncc([N+](=O)[O-])s1	-	13	-	-	-	33	5.7	-	.	.	.
O=c1[nH]c(=O)n(C2OC(CO)C(O)C(O)C2O)cc1F (stereo not drawn)	.	.	.	.	-	.	.	.	.	.	.
C[C@H]1O[C@@H](n2cc(F)c(=O)[nH]c2=O)[C@H](O)[C@@H]1O	42	36	.	-	32	41	25	38	47	31	53
Fc1ccccc1-n1cn[nH]c1=S	53.1	95.1	-	-	-	-	-	-	.	.	.
CCCCSC(=S)NC1CCS(=O)(=O)C1 (stereo not drawn)	-	-	-	-	-	.	.	.	.	.	.
Cc1ccc(N2CC(NS(=O)(=O)c3cccs3)CC2=O)cc1 (stereo not drawn)	98	98	-	-	-	-	-	-	.	.	.
Cc1cccc(NC(=S)NNC(=O)c2ccc(O)cc2O)c1C	-	-	-	-	-	.	.	.	.	.	.
O=C(COc1ccc(Cl)cc1Cl)NN=CCCc1ccccc1	.	.	-	.	.	.	.	.	.	.	.
O=c1c(O)c(-c2ccc(O)c(O)c2)oc2cc(O)cc(O)c12	-	13	-	-	-	-	-	-	.	.	.
SMILES	E coli growth-1	AddAB inh	E coli growth-2	Tat export inh	phage Ecoli inh	AddAB conf	RecBCD counter	bact viab count	RecBCD conf	Ecoli viability	AddAB phage OD
COc1cccc(/C=N/Nc2ncnc(Cl)c2N)c1O	15.3	12.4	.	-	29.8	20.8	29.4	-	27.0	30.3	22.9
CCCCCC[N+](C)(C)CCSSCC[N+](C)(C)CCCCCC	-	-	-	-	-	.	.	.	.	.	.
CCn1cc(C(=O)O)c(=O)c2cc(F)c(N3CCN(C(=S)NC(=O)c4c(OC)cccc4OC)CC3)cc21	98	99	0.07	-	99	99	99	99	102	102	103
CCC[C@@H](CN1CCC[C@H]1CN1C(N)=NC[C@H]1C(C)C)N1C[C@@H]([C@H](C)CC)N(CCCC2CCCC2)C1=N	-	-	-	-	-	.	.	.	.	.	.
CC1CCc2cc(F)cc3c(=O)c(C(=O)O)cn1c23 (stereo not drawn)	100	100	0.062	56	100	99	31	100	102	103	102
COc1ccc(CNc2ncnc3c2[nH]c2ccccc23)cc1	-	-	.	.	-	.	.	.	.	.	.
CN[C@@H]1[C@H](O)[C@H](NC)[C@H]2O[C@@]3(O)C(=O)C[C@@H](C)O[C@H]3O[C@@H]2[C@H]1O	34	35	0.51	119	52	78	47	57	58	35	75
O=c1nccc(N/N=C/c2ccccc2O)[nH]1	.	.	.	-	-	.	.	.	.	.	.
COc1cccc(/C=N/Nc2nccnc2Cl)c1O	.	.	.	-	-	.	.	.	.	.	.
CN1CCN(C(c2ccc(Cl)cc2)c2cc(Cl)c3cccnc3c2O)CC1 (stereo not drawn)	19.4	13.2	.	-	15.5	-	9.9	-	-	-	-
CCC(C)N1CCC2(CC1)N=c1c(c3c4c5c(C)c(O)c3c(O)c1=NC(=O)C(C)=CC=C[C@H](C)[C@H](O)[C@@H](C)[C@@H](O)[C@@H](C)[C@H](OC(C)=O)[C@H](C)[C@@H](OC)C=CO[C@@](C)(O5)C4=O)N2 (stereo partly drawn)	98.5	97.5	.	106.7	105.0	96.0	97.2	98.8	96.4	99.0	102.0
